An excerpt weighted towards active compounds, which were near 11% of everything screened.
Pf growth 96h – inhibits malaria parasite growth, 96 h. P. falciparum luciferase reporter growth, 96 h. Potency, µM (titrated, usually from 28.7 µM), for the others: at the highest dose activity change, negative = inhibition, usual class: inhibitors. 320,000 compounds, 6.9% hits
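96 h incubation, 37 C, 5% CO2, of luciferase-reporter P. falciparum-infected RBCs (2% hematocrit, 0.05% parasitemia final) with test compounds; endpoint luminescence.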
AMA1 RON2 block – inhibitors of Plasmodium falciparum AMA1-RON2 interaction; AID 720542; Potency, µM (titrated, usually from 58.2 µM), for the others: at the top dose activity change, negative = inhibition, usual class: inhibitors; AlphaScreen AMA1-biotinylated RON2 peptide binding; 360,000 compounds, 0.2% hits;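 further: 0% = vehicle wells and -100% = peptide control; nearly all actives have a fitted effect of over 45% in size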
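AMA1 (3D7) with his tag at 25 nM final met compounds first, then biotinylated RON2 peptide at 25 nM; detection used donor plus acceptor beads, 10 µg/mL apiece, read by AlphaScreen after 30 min at room temperature.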
AmpC inh no detg – AmpC beta-lactamase inhibition without detergent | AmpC nitrocefin hydrolysis, absorbance 480 nm, 0.0001% Triton | P00811 | AID 485341 | Potency, µM (doses to about 57.1 µM), for the others: at the top dose activity change, negative = inhibition, most hits filed as inhibitors | 330,000 compounds, 0.52% hits;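 further: plate controls were no compound for no effect and no enzyme for full effect; nearly all actives have a fitted effect of over 20% in size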
Target sequence (P00811 whole entry, looked up): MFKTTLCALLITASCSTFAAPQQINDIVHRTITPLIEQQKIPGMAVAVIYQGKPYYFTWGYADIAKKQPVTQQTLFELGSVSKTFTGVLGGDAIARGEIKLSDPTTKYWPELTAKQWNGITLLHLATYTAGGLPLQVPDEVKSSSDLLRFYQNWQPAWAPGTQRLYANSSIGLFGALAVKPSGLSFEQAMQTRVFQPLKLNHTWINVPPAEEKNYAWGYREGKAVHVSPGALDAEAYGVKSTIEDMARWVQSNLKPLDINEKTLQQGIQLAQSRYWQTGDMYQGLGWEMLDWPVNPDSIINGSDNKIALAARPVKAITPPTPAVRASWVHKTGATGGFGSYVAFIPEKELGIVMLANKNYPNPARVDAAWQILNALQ
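AmpC (5.3 nM in the dispensed reagent) in 20 mM phosphate pH 7.0 with 0.01% (detergent screen) or 0.0001% Triton X-100 was preincubated with compounds for 15 min at room temperature. Nitrocefin was then added from an 800 uM solution, and hydrolysis was followed at 480 nm.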
AmpC detergent – AmpC beta-lactamase inhibition with detergent present; AmpC hydrolysis of nitrocefin, absorbance 480 nm, 0.01% Triton; Potency, µM (doses to about 114 µM), for the others: top-dose activity change, negative = inhibition, actives largely listed as inhibitors; 370,000 compounds, 0.041% hits;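 further: 0% = no-compound wells and -100% = no-enzyme wells; nearly all actives have a fitted effect of over 25% in size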
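20 mM phosphate pH 7.0 + 0.01% (detergent screen) or 0.0001% Triton X-100; 5.3 nM AmpC reagent; cpd preinc 15 min RT; nitrocefin (800 uM stock) to start; A480 q20 s × 4 min; Activity was normalised to no-enzyme and no-compound control wells.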
Pf growth 48h – inhibits P. falciparum growth in the first generation, 48 h. P. falciparum luciferase growth in erythrocytes, 48 h. Potency, µM (highest dose often 28.7 µM), without a hit: at the highest dose activity change, negative = inhibition, usual class: inhibitors. 310,000 compounds, 5.9% hits. AID 504832
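Erythrocytes infected with P. falciparum carrying an integrated firefly luciferase reporter (2% hematocrit, 0.1% parasitemia final) were exposed to compounds in RPMI 1640 with 0.5% Albumax at 37 C, 5% CO2. Growth inhibition was scored as reduced luminescence.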
HCV inh – inhibitors of hepatitis C virus infection; Huh7.5.1 HCVcc-Cre infection, luciferase reporter, 44 h; AID 651820; 340,000 compounds, 3.4% hits; Potency, µM (top dose mostly 41.8 µM), inactives show at the highest dose activity change, negative = inhibition, actives largely listed as inhibitors
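Luciferase read-out (15 sec integration) after a 15 min room-temperature substrate step quantifies HCVcc-Cre infection. Cells, 1,000 per well, had compound added 4 h post-plating, then virus at ~0.5 moi, and were cultured 44 h.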
An asterisk follows results filed as active; ? = inconclusive; . = no result shown; [ ] = another dose, or the depositor's remark. The call rests on the fitted dose curve; in most records, active means well fitted curve in the direction sought with a large enough effect; inconclusive means small, poorly fitted or top-dose-only effect, or another doubt; inactive means no such curve, though single readings can be large; an effect the other way counts as inactive or inconclusive. Unless noted, on the % scale 0 is the no-effect control and ±100 the full control effect; potency means the concentration at half of the fitted maximal effect.

SMILES	Pf growth 96h	AMA1 RON2 block	AmpC inh no detg	AmpC detergent	Pf growth 48h	HCV inh
O=C(CSc1c2c(nc3cc(Cl)ccc13)CCCC2)N1CCN(c2ccccc2F)CC1	.	.	.	-3.8%	.	.
COc1cc(OC)c(NC(=O)CN(C)S(=O)(=O)c2ccc(-c3ccc(=O)[nH]n3)s2)cc1Cl	7.6%	9.5%	66.9%	0.3%	2.33µM*	?
Cn1c(N)c(C(=O)CSc2nnc(Cc3cccs3)n2C2CC2)c(=O)n(C)c1=O	3.29µM*	7.4%[11.6 µM]	-18.1%	7.6%	5.22µM*	7.5%
CCOC(=O)c1cc2c(=O)n3ccccc3nc2n(CC(C)C)c1=NC(=O)COc1ccc(Cl)cc1	.	.	.	1.3%	.	.
CCN1CCN(Cc2ccc(NC(=O)c3cc(NC(=O)c4cc(-c5ccc(OC)cc5)n[nH]4)cc(OC)c3)cc2C(F)(F)F)CC1	0.0928µM*	?	55.2%	3.6%	0.117µM*	?
CCOc1ccccc1C(=O)Nc1c(NC)c2ccccc2oc1=O	.	.	.	11.2%	.	.
O=C(O)c1c2c(nc3ccccc13)CCCCC2	?	-3.7%	-7.9%	-7.3%	0.3%	0.8%
CC1(C)Cc2c(cnn2-c2ccccc2)C(NC(=O)CCN2CCCC2=O)C1 (centres undefined)	14.7µM*	-6.9%	18.4%	-12.1%	10.3%	-20.0%
Cc1ccc(Cn2c(CNS(=O)(=O)c3c(C)cc(C)cc3C)nc3cccnc32)cc1	.	.	.	2.0%	.	.
Cc1ccc(CN(C(=O)COc2cccc(Cl)c2)c2ccccn2)o1	.	.	.	16.9%	.	.
CN1CCC(=O)N([C@H](CSc2ccc(Br)cc2)Cc2ccccc2)CC1	3.29µM*	27.3%	181.1%	-9.5%	9.28µM*	?
COc1cc(NC(=O)c2ccccc2)ccc1NC(=O)Cc1ccccc1	-23.2%	15.8%	-29.2%	-13.9%	-8.2%	?
COc1ccccc1NC(=O)CSCC(=O)N1c2ccccc2CCc2ccccc21	5.86µM*	4.3%	-0.4%	?	?	25.1µM*
Cc1ccc(C)c(N2CCN(C(=O)CCCN3C(=S)NC(C)(C)CC3C)CC2)c1 (centres undefined)	?	?	133.6%	1.1%	?	10µM*
O=C(O)c1ccc2c(c1)C(=O)N([C@]1(C(=O)O)C[C@H]1c1ccccc1)C2=O	15.9%	.	-7.2%	?	?	.
Cc1sc(NC(=O)c2cc(-c3ccc(Cl)cc3)nc3ccccc23)c(C(N)=O)c1C	35.9%	2.0%	-15.0%	-0.2%	?	?
COc1ccc(OC)c(C(=O)c2coc3ccc(O)cc23)c1	10.4µM*	-9.4%	-17.9%	1.4%	16.5%	-6.9%
O=C(Cn1nc(Cl)nc1Cl)c1ccc(F)cc1	?	3.5%	-5.5%	-9.1%	11.7µM*	19.4%
Cc1cccc(Cn2nc(C)n3c(cc4cc(C)ccc43)c2=O)c1	.	.	.	14.3%	.	.
COC(=O)c1[nH]c2cc(OC)c(OC)cc2c1NC(=O)CN1CCN(Cc2ccccc2)CC1	?	.	81.3%	-9.1%	?	.
Cc1cccc(C(=O)Oc2c(Br)cc(Br)cc2/C=N/NC(=O)c2ccncc2)c1	19.4%	-4.5%	-8.9%	3.0%	10.3%	0.4%
O=C(C1COc2ccccc2O1)N1CCCCC1 (centres undefined)	-7.1%	17.7%	-9.4%	-3.0%	14.3%	7.6%
COc1ccc(S(=O)(=O)Nc2cccc(-c3ccc(N4CCCC4)nn3)c2)c(OC)c1	.	.	.	-0.6%	.	.
CC(C)(C)n1nnnc1C(c1cccs1)N(Cc1ccc(Cl)cc1)CC1CCCO1 (centres undefined)	?	15.5%	.	-0.3%	13.1µM*	?
Cc1ccc(-c2c(C(=O)N/N=C/c3sccc3C)nnn2-c2nonc2N)cc1	0.928µM*	-2.6%	22.2%	-5.3%	?	?
SMILES	Pf growth 96h	AMA1 RON2 block	AmpC inh no detg	AmpC detergent	Pf growth 48h	HCV inh
CCOC(=O)c1cccc(NC(=O)CCn2c(-c3ccc(F)cc3)cc(C(=O)OCC)c2C)c1	.	.	.	0.7%	.	.
O=C(CS(=O)(=O)c1ccccc1)N1CCCCC1	2.62µM*	17.2%	-9.6%	?	10.3%	1.2%
Cc1ccc(S(=O)(=O)N2CCCCC2)cc1NC(=O)COC(=O)c1ccc(O)cc1	0.233µM*	10.4%	-22.6%[11.4 µM]	-17.1%	?	?
C=CCNC(=S)N1CCC(Cc2ccccc2)CC1	11.7µM*	12.2%	-7.5%	-1.4%	?	-8.0%
CCOCCCN(Cc1ccco1)S(=O)(=O)c1cc2c(cc1Cl)NC(=O)CO2	.	.	.	-8.2%	.	.
COCc1cc(C)nc(SCC(=O)Nc2cc3c(cc2C#N)OCO3)c1C#N	12.0%	6.0%	-4.0%	?	3.0%	10µM*
CC1Cc2cc(S(=O)(=O)N3CCCC(C(=O)N4CCCCC4)C3)ccc2N1C(=O)C1CC1 (centres undefined)	13.1µM*	-2.4%	121.6%	2.2%	13.1µM*	-13.8%
CCOC(=O)c1ccccc1NC1(c2ccc(OC)cc2)C(=O)c2ccccc2C1=O	.	.	.	15.9%	.	.
COc1ccc(C2=C(C)C(=NCCCN3CCN(c4cc(C)ccc4C)CC3)NS2(=O)=O)cc1	.	.	.	-7.8%	.	.
COc1ccc(OC)c(Nc2c3ccccc3nc3ccccc23)c1	?	20µM*	0.6%	0.7%	1.65µM*	?
CCN(C(=O)c1cc2c(s1)-c1ccccc1S(=O)(=O)C2)c1cc(OC)ccc1OC	?	-15.0%	19.8%	-11.9%	9.28µM*	10µM*
CCCOc1ccc(Br)cc1/C=N/O	56.9%	-4.8%	.	3.7%	33.3%	10µM*
COc1ccccc1NC(=O)/C=C/c1ccc(OC)c(S(=O)(=O)N2CCOCC2)c1	-4.5%[5.75 µM]	-9.0%	82.2%	-11.4%	13.1µM*	?
COc1ccccc1NC(=O)CSC1=Nc2ccccc2N=C(c2ccc(F)cc2)C1	.	.	.	-7.2%	.	.
COc1ccc(NC(=S)Nc2ccccc2C(F)(F)F)cc1	31.1%	2.6%	-8.9%[2.29 µM]	-4.6%	28.7%	-9.2%
COc1ccc2c(c1OC)C(=O)N1c3ccccc3N=C(c3ccc([N+](=O)[O-])cc3)CC21 (centres undefined)	-0.5%	-12.7%	-25.7%	-7.5%	2.62µM*	1.3%
COc1ccc(S(=O)(=O)N2CCOCC2)cc1NC(=O)c1ccc(Cl)cc1	8.28µM*	-15.1%	-12.8%	?	-12.0%	65.3%
CCOC(=O)c1c(NC(=O)c2cc(=O)c3cc(C)ccc3o2)sc2c1CCCC2	.	.	.	18.4%	.	.
